Laboratory results reported in PubChem BioAssay.
A number with no mark means an inactive call. The rule behind the calls is not given here.

Each compound was assayed on Aerobactin synthetase IucA (Klebsiella pneumoniae hvKP1) (assay: IucA enzyme inhibition, primary screen, biochemical, Spectrum library (AID 1346200;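 note: 100% = wells without compound and 0% = wells lacking enzyme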)). Details: malachite green pyrophosphate, A620, at 8 µM, stronger effect = lower value.

Compound	activity remaining [%]
COc1ccc(-c2cc(C(F)F)nn2-c2ccc(S(N)(=O)=O)cc2)cc1F	123
COc1c(O)cc2c(-c3ccccc3)cc(=O)oc2c1OC	130
O=C(O)c1ccccc1OP(=O)(O)O	116
COc1cc(CNC(=O)CCCC/C=C/C(C)C)ccc1O	109
COC(=O)c1c(C)c2c(c(C)c1O)OC(=O)c1c(C)c(Cl)c(O)c(Cl)c1O2	111
C=C(C)C1(O)OC(=O)C=C1OC (centres undefined)	124
COc1cc(O)c(C(=O)O)c(O)c1	102
CN(C)CC/C=C1\c2ccccc2Sc2ccc(Cl)cc21	110
CCC(c1ccc(O)cc1)C(CC)c1ccc(O)cc1 (centres undefined)	121
COc1ccc2c(c1)O[C@H]1c3ccc(OC)cc3OC[C@@H]21	122
C=C1C(C2(C)C=CC(=O)C(C)(C)C2CC(=O)OC)CC[C@@]2(C)[C@H](c3ccoc3)OC(=O)C3OC132 (some centres undefined)	105
CC(C)NCC(O)COc1ccc(CC(N)=O)cc1 (centres undefined)	117
OCc1c[nH]c2ccccc12	118
CCCCCC/C=C\CCCCCCCc1cccc(O)c1C(=O)O	112
C#C[C@]1(O)CCC2C3CCC4=CC(=O)CC[C@@H]4C3CC[C@@]21CC (some centres undefined)	123
CNC[C@@H](O)c1ccc(O)c(O)c1	115
CC1(C)C=CC(=O)[C@@]2(C)C1CC(=O)[C@]1(C)C2CC[C@@]2(C)[C@H](c3ccoc3)OC(=O)C3OC321 (some centres undefined)	123
C=CC1=C(C)/C(=C/c2[nH]c(Cc3[nH]c(/C=C4\NC(=O)C(C)=C4C=C)c(C)c3CCC(=O)O)c(CCC(=O)O)c2C)NC1=O	112
CCCCCC(=O)O[C@]1(C(C)=O)CCC2C3CCC4=CC(=O)CC[C@]4(C)C3CC[C@@]21C (some centres undefined)	109
C[C@]12C=CC(=O)C=C1CCC1C3C[C@@H](O)[C@](O)(C(=O)CO)[C@@]3(C)C[C@H](O)[C@@]12F (some centres undefined)	125

Compound	activity remaining [%]
COCCCOc1cc(C[C@@H](C[C@H](N)[C@@H](O)C[C@H](C(=O)NCC(C)(C)C(N)=O)C(C)C)C(C)C)ccc1OC	107
CC(C)c1c(C(=O)c2ccccc2)c(-c2ccccc2)c(-c2ccc(F)cc2)n1CC[C@@H](O)C[C@@H](O)CC(=O)O	116
COC(=O)c1c(Cl)c(Cl)c(C(=O)OC)c(Cl)c1Cl	110
O=C(O)CCCCC1SCC2NC(=O)NC21 (centres undefined)	121
O=C(O)CCC(=O)Nc1ccc(S(=O)(=O)Nc2nccs2)cc1	116
COc1ccc(-c2oc3cc(OC)c(OC)c(OC)c3c(=O)c2OC)cc1	115
CCCCC(CC)CN1CN(CC(CC)CCCC)CC(C)(N)C1 (centres undefined)	89.7
O=C(OCC(O)CO)c1ccccc1Nc1ccnc2cc(Cl)ccc12 (centres undefined)	119
COc1ccc(-c2oc3cc(O[C@H]4O[C@H](CO)[C@@H](O)[C@H](O)[C@H]4O)c(OC)c(O)c3c(=O)c2OC)cc1O	77.6
CC1(C)O[C@H]2CC(=O)OC[C@]23[C@H]2CC[C@@]4(C)[C@H](c5ccoc5)OC(=O)[C@H]5O[C@]54[C@]2(C)C(=O)C[C@@H]13	112
CC(=O)O[C@H]1C[C@@H](OC(C)=O)C(C)(C)C2CC(=O)[C@]3(C)C(CC[C@@]4(C)[C@H](c5ccoc5)OC(=O)[C@H]5O[C@]543)[C@]21C (some centres undefined)	107
COc1ccc2c(c1)c(CC(=O)OCC(=O)O)c(C)n2C(=O)c1ccc(Cl)cc1	92.7
CN1C(C)(C)CCCC1(C)C	82.7
CC(CC(O)C1OC1(C)C)[C@@H]1CCC2(C)C3=CCC4C(C)(C)C(=O)CCC4(C)C3CC[C@@]12C (some centres undefined)	102
COC1=CC(C)[C@@H]2C[C@H]3OC(=O)C[C@H]4C(C)=C(OC)C(=O)C([C@@]34C)[C@@]2(C)C1=O (some centres undefined)	97.8
NC[C@H]1O[C@H](OC2[C@@H](N)C[C@@H](N)[C@H](O[C@H]3O[C@H](CO)[C@@H](O)[C@H](N)[C@H]3O)[C@H]2O)[C@H](O)[C@@H](O)[C@@H]1O (some centres undefined)	97
C[C@]12CC[C@H](O)CC1=CCC1C2CC[C@]2(C)C(=O)CCC12 (some centres undefined)	103
C/C=C/C(=O)N(CC)c1ccccc1C	112
CO[C@H]1CC(O[C@@H]2/C(C)=C/C[C@@H]3C[C@@H](C[C@]4(CC[C@H](C)[C@@H](C5CCCCC5)O4)O3)OC(=O)[C@@H]3C=C(C)/C(=N/O)[C@H]4OC/C(=C\C=C\[C@@H]2C)[C@]43O)O[C@@H](C)C1O (some centres undefined)	119
